“And” between values parts separate entries of the source, which are not always exact repeats. Equal values may be shown once. Results filed as inconclusive are left out. Where a call stands in place of a potency, no number is given. The source made the active and inactive calls. Calls come from the whole dose curve; as a rule, active = well fitted cell-killing curve with a large enough effect in the repeat runs; inconclusive = weak or mixed curves, or effect the other way; inactive = flat fitted curve, though single readings scatter.
Assay: cAMP Responsive Elements (CRE) small molecule antagonists, cell-based qHTS assay: qHTS cell viability counter screen (AID 2060913); note: nearly all actives have a fitted effect of over 40% in size
Conditions: CRE-bla HEK293T viability, CellTiter-Glo luminescence, 5 h; series mostly up to 92.4 µM
In short: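 CRE-bla HEK293T cells were seeded in assay medium with 10% dialyzed FBS, incubated 18 hrs at 37 C, then exposed to compounds plus 0.25 uM final NKH477 for 3 hrs. Viability was read by CellTiter-Glo luminescence after 30 min, in the same wells.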
Potency is the fitted concentration of half-maximal effect.

| SMILES | Potency |
| --- | --- |
| CC(C)(C)CC(C)(C)c1ccc(OCCOCC[N+](C)(C)Cc2ccccc2)cc1 | 27.3 µM (active) and 29.8 µM (active) |
| CC(=O)C1C(=O)C=C(C)OC1=O (stereo unspecified) | inactive |
| CCOc1ccc2[nH]cc(C(=O)NCc3ccccc3)c(=O)c2n1 | inactive |
| O=C(O)c1cccnc1Nc1cccc(C(F)(F)F)c1 | inactive |
| CCOC(=O)Cc1cccc2ccccc12 | inactive |
| CC(C)CC(C)(O)C#CC(C)(O)CC(C)C (stereo unspecified) | inactive |
| COC(=O)CC(C)CCC=C(C)C (stereo unspecified) | inactive |
| CCCCOC(=O)c1ccccc1C(=O)OCC(CC)CCCC (stereo unspecified) | inactive |
| CC(C)N=C(N)/N=C(\N)Nc1ccc(Cl)cc1 | inactive |
| Cc1cc(=O)oc2cc(N(C)C)ccc12 | inactive |
| CCc1oc2ccccc2c1C(=O)c1cc(Br)c(O)c(Br)c1 | inactive |
| O=C(O)[C@H](O)c1ccccc1 | inactive |
| CCCCCCCCCCCCCC | inactive |
| COc1ccc(Nc2ccc(OC)cc2)cc1 | inactive |
| CC12CCC(CC1)C(C)(C)O2 | inactive |
| O=C1c2c(O)ccc(O)c2C(=O)c2c(NCCNCCO)ccc(NCCNCCO)c21 | inactive |
